In ChEMBL document CHEMBL5308504, “Tm Shift (DSF) assay results for EUbOPEN Chemogenomics Library” (2023) one finds ΔTm data, which are given here for 22 compounds.

The term ΔTm denotes the shift of the melting midpoint relative to a reference.

Holding throughout (conditions): Compound concentration 20.0 uM, Protein concentration 2.0 uM, Result type QC Liability
Experiment [1] deals with Tyrosine-protein kinase ABL1 (Homo sapiens) (UniProt P00519).
In experiment [2] the target is Cyclin-dependent kinase 2 (Homo sapiens) (UniProt P24941).
For experiment [3], the target named is Casein kinase I isoform delta (Homo sapiens) (UniProt P48730).
Sequence of Casein kinase I isoform delta (Homo sapiens) (P48730 whole entry, looked up, canonical isoform): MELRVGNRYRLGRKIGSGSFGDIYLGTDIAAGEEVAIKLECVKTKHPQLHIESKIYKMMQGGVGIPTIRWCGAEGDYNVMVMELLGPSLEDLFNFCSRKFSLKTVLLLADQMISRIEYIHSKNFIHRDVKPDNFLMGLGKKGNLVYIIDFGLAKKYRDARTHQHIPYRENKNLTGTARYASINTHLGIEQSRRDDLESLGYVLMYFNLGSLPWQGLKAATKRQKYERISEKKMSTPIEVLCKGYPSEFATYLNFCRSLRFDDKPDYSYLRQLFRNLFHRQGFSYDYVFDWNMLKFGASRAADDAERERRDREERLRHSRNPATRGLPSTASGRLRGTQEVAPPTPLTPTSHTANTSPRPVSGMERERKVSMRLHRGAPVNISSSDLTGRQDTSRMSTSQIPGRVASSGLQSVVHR
The target of experiment [4] is Glycogen synthase kinase-3 beta (Homo sapiens) (UniProt P49841).
Sequence of Glycogen synthase kinase-3 beta (Homo sapiens) (P49841 whole entry, looked up): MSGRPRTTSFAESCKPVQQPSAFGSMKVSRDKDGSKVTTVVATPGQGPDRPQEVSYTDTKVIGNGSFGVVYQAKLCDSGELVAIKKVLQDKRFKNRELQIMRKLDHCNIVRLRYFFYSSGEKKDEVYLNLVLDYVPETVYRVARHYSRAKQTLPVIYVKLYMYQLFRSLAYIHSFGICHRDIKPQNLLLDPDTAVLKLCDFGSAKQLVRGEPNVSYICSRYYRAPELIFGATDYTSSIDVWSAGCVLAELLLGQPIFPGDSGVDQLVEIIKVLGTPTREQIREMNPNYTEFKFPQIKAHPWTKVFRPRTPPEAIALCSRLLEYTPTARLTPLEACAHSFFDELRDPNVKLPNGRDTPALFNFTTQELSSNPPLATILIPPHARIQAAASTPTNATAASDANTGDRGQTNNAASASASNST
The target in experiment [5] is Mitogen-activated protein kinase 1 (Homo sapiens) (UniProt P28482).
Sequence of Mitogen-activated protein kinase 1 (Homo sapiens) (P28482 whole entry): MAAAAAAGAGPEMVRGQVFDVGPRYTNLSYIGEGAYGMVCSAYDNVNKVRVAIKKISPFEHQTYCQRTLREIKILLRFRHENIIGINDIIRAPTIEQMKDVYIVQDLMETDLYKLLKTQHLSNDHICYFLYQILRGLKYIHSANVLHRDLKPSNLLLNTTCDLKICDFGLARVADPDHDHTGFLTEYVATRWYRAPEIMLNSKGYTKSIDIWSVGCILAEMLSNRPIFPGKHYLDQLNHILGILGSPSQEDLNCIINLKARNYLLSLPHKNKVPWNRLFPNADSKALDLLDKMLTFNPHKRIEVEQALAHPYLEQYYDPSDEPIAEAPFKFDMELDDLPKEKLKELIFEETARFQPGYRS
For experiment [6], the target named is T1, Aurora kinase A (Homo sapiens) (UniProt O14965).
T1 sequence (whole entry): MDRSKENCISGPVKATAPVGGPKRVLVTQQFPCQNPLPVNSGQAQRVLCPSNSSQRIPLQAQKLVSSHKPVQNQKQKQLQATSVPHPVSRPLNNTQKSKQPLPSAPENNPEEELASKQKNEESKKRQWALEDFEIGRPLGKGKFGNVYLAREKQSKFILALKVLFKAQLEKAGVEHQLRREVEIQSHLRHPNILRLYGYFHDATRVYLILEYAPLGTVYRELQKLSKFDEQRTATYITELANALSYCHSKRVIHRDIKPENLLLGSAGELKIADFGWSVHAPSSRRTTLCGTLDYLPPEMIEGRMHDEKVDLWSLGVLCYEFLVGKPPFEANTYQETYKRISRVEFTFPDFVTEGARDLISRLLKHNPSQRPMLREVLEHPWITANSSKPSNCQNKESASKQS

Sequence of Tyrosine-protein kinase ABL1 (Homo sapiens) (P00519 whole entry): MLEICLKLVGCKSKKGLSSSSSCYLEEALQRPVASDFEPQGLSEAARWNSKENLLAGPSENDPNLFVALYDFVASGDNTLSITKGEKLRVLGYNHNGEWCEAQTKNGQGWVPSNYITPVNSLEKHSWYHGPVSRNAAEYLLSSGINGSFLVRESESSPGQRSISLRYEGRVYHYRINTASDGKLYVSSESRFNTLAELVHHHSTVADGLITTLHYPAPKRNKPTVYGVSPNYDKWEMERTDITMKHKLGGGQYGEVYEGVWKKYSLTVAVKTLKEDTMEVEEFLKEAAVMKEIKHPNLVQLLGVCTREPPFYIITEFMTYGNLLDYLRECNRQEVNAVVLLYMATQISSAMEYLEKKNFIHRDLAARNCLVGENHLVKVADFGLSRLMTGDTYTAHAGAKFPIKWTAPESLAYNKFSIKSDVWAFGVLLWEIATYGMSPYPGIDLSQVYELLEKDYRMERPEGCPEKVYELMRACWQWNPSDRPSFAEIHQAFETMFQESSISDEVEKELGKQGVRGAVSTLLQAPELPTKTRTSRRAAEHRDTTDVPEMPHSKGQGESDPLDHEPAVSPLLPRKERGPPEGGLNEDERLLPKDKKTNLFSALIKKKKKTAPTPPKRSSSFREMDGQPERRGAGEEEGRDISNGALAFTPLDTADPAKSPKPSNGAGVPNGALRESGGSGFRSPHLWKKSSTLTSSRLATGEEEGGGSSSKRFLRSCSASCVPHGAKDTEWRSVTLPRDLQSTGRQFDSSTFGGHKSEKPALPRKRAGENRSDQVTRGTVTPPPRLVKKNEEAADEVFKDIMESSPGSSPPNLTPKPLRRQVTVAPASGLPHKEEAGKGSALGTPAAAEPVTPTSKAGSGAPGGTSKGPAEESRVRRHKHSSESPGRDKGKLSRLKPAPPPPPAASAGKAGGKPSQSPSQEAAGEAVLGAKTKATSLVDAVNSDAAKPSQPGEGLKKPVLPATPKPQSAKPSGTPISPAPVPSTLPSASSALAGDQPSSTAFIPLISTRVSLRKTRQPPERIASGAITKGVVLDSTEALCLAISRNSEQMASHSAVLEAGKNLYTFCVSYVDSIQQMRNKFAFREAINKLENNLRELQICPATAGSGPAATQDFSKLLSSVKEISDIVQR

Turning to `CNc1ncc2cc(-c3ccc(-c4cccc(C)n4)cc3Cl)c(=O)n(C[C@H]3OC[C@H](N)CO3)c2n1`, the ΔTm in experiment [1] is 5.88 °C; in experiment [2], 1.85 °C; in experiment [3] it was 1.07 °C; in experiment [4], 0.45 °C; in experiment [5], -0.4 °C; in experiment [6], 8.51 °C.
On to `CC(C)(C#Cc1ccc(NC(=O)COc2ccccc2C(=O)c2ccccc2)c(Cl)c1)C(=O)O`, for which the ΔTm in experiment [1] is 0.32 °C; in experiment [2], -1.47 °C; in experiment [3], -0.18 °C; in experiment [4], 0 °C; in experiment [5], -0.94 °C; in experiment [6], 0.27 °C.
For `COc1cc(N2CCN(C)CC2)ccc1Nc1ncc2c(n1)N(C)c1ccccc1C(=O)N2CC(F)(F)F`, the ΔTm in experiment [1] is 0.67 °C; in experiment [2], -0.65 °C; in experiment [3], 0.47 °C; in experiment [4], -0.83 °C; in experiment [5], 0.11 °C; in experiment [6], 0.18 °C.
In the case of `CCn1c(CNC(=O)c2nc(Cl)cnc2N)[n+](CC)c2ccc(C(=O)N(C)CCN(C)C)cc21`, the ΔTm in experiment [1] was 0.14 °C; in experiment [2], 0.44 °C; in experiment [3], 0.35 °C; in experiment [4] it was -0.7 °C; in experiment [5], 0.33 °C; in experiment [6], -0.18 °C.
Take `CCCCOc1c(C(=O)c2c(F)cc(C)cc2F)c[nH]c2nncc1-2`: the ΔTm in experiment [1] turned out to be 0.35 °C; in experiment [2], 2.95 °C; in experiment [3] it was 0.13 °C; in experiment [4] it was 0.42 °C; in experiment [5], 0.05 °C; in experiment [6], 0.96 °C.
In the case of `Cc1nc2ccc(Oc3ccc(F)cc3)cc2c(=O)n1C[C@H]1CCCN(C(C)C)C1`, the thermal shift (ΔTm) is 0.92 °C in experiment [1]; 0.32 °C in experiment [2]; 0.35 °C in experiment [3]; -0.38 °C in experiment [4]; 0.41 °C in experiment [5]; 0.12 °C in experiment [6].
As for `O=C1CCCN1CCNc1nc(Nc2ccc(Cl)c(Cl)c2)ncc1C(F)(F)F`, the ΔTm in experiment [1] came out at 4.3 °C; in experiment [2], 5.26 °C; in experiment [3] it was 0.96 °C; in experiment [4], 3.17 °C; in experiment [5], 4.18 °C; in experiment [6], 11.2 °C.
As to `COc1ccc(-c2c(-c3ccccc3)oc3ncnc(O[C@H](C)CCCCC(=O)O)c23)cc1`, the ΔTm in experiment [1] was -0.07 °C; in experiment [2], -2.59 °C; in experiment [3] it was -0.84 °C; in experiment [4] it was -2 °C; in experiment [5], -3.65 °C; in experiment [6] it was 5.26 °C.
On to `COC(=O)c1ccc2c(c1)NC(=O)/C2=C(\Nc1ccc(-c2nccn2C)cc1)c1ccccc1`, for which the ΔTm was 3.43 °C in experiment [1]; 0.27 °C in experiment [2]; -0.5 °C in experiment [3]; 1.96 °C in experiment [4]; -6.31 °C in experiment [5]; -1.46 °C in experiment [6].
For the compound `O[C@]1(C(F)(F)F)CCCC[C@H]1Nc1ccc(F)cc1`, the ΔTm in experiment [1] was 0.25 °C; in experiment [2], 1.15 °C; in experiment [3], 0.07 °C; in experiment [4], -0.77 °C; in experiment [5] it was 0.26 °C; in experiment [6] it was 0.42 °C.
On to `CCN(CC)C(=O)C1CN2CCc3cc(OC)c(OC)cc3C2CC1OC(C)=O` (configuration not stated), for which the ΔTm is -0.43 °C in experiment [1]; 0.69 °C in experiment [2]; -0.03 °C in experiment [3]; -1.02 °C in experiment [4]; 0.11 °C in experiment [5]; -0.04 °C in experiment [6].
As for `Cc1cc(C2CCCNC2)ccc1Nc1ncc(Br)c(NCc2cccc3c2C(C)(C)C(=O)N3)n1` (configuration not stated), the ΔTm in experiment [1] was 1.52 °C; in experiment [2] it was 2.03 °C; in experiment [3], 0.34 °C; in experiment [4], 1.91 °C; in experiment [5] it was 2.1 °C; in experiment [6] it was 3.81 °C.
Take `Cc1nn(-c2nc3ccc(Cl)c(Cl)c3[nH]2)c(O)c1C1OC(=O)c2ccccc21` (configuration not stated): the ΔTm is -0.04 °C in experiment [1]; 2.69 °C in experiment [2]; -0.14 °C in experiment [3]; 0.53 °C in experiment [4]; 0.2 °C in experiment [5]; 0.71 °C in experiment [6].
On to `COc1cc(C)c(S(=O)(=O)N(C)CCOCC(=O)N(C)[C@H]2CCC[C@@H](N3CCN(C)CC3)C2)c(C)c1`, for which the ΔTm in experiment [1] was -0.63 °C; in experiment [2] it was 0.33 °C; in experiment [3], 0.16 °C; in experiment [4], -0.91 °C; in experiment [5] it was -0.21 °C; in experiment [6], -0.27 °C.
Consider `COc1cc(Oc2nc(-c3ccc(NC(=O)C4CCOC4)cc3)nn3c(C)nc(C)c23)cc(OC)c1OC` (configuration not stated), for which the ΔTm is 0.18 °C in experiment [1]; 0.72 °C in experiment [2]; 0.03 °C in experiment [3]; -0.39 °C in experiment [4]; 0.18 °C in experiment [5]; 0.1 °C in experiment [6].
On to `Cc1cc(Cn2c(N3CC4(CNC4)C3)nc3c(N4CCN(C)CC4)cc(Cl)cc32)cc(C)c1F`, for which the ΔTm in experiment [1] is 0.24 °C; in experiment [2], 0.83 °C; in experiment [3], 0.19 °C; in experiment [4], 0.34 °C; in experiment [5], 0.58 °C; in experiment [6] it was 0.07 °C.
Consider `CC(C)c1cnc(NC(=O)Cc2ccccc2)s1`, for which the ΔTm in experiment [1] was 1.04 °C; in experiment [2], 4.66 °C; in experiment [3] it was 2.55 °C; in experiment [4] it was 3.64 °C; in experiment [5] it was 0.91 °C; in experiment [6], -0.53 °C.
Regarding `Cc1ccccc1Oc1cc(-n2c(=O)cc(C(F)(F)F)[nH]c2=O)c2ccccc2c1Cl`, the ΔTm is -0.09 °C in experiment [1]; 0.61 °C in experiment [2]; 0.85 °C in experiment [3]; -1.52 °C in experiment [4]; -0.82 °C in experiment [5]; -1.95 °C in experiment [6].
Turning to `C1=Cc2ccccc2C(=C2CCN(CCCCc3nnn[nH]3)CC2)c2ccccc21`, the ΔTm was -0.16 °C in experiment [1]; 0.18 °C in experiment [2]; -0.15 °C in experiment [3]; 0.27 °C in experiment [4]; -0.08 °C in experiment [5]; -0.37 °C in experiment [6].
On to `CC(C)Oc1ccc(Cc2ccc(NC3=NCCN3)cc2)cc1`, for which the ΔTm in experiment [1] is 0.13 °C; in experiment [2], 0.19 °C; in experiment [3], -0.09 °C; in experiment [4], -0.57 °C; in experiment [5], -0.5 °C; in experiment [6] it was -0.48 °C.
Turning to `CC(=O)N(CCN(C)C)c1ccc(N/C(=C2\C(=O)Nc3cc(Cl)ccc32)c2ccccc2)cn1`, the ΔTm in experiment [1] turned out to be 8.38 °C; in experiment [2] it was 3.16 °C; in experiment [3], 2.87 °C; in experiment [4] it was 11.3 °C; in experiment [5] it was 0.38 °C; in experiment [6] it was 7.54 °C.
On to `CCc1c(-c2ccc3[nH]ncc3c2)cnc(N)c1-c1ccc(O)cc1`, for which the ΔTm in experiment [1] is 1.38 °C; in experiment [2] it was 2.8 °C; in experiment [3], 1.28 °C; in experiment [4], 1.03 °C; in experiment [5], 0.44 °C; in experiment [6], 3.28 °C.
